Source: PubChem
Shown are actives, neighbours in structure and some others; about 9.2% of the full set was active somewhere.
NPC1 prom act – qHTS Assay for NPC1 Promoter Activators; Huh7 NPC1 promoter luciferase reporter, 24 h; Potency, µM (titrated, usually from 9.22 µM), for inactives: at the top dose activation, actives largely listed as activators; 320,000 tested, 2.4% active; AID 485313, 2010; also: % of control where 0% means no effect; nearly all actives have a fitted effect of over 60% in size
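Stably transfected Huh7 (NPC1 promoter→luciferase), 1500 cells/well in Opti-MEM + 10% FBS, 2 h settle, then compound 24 h at 37 °C. Luminescence after 10 min with Amplite reagent.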
FLuc modulator – qHTS profiling assay for firefly luciferase inhibitor/activator using purifed enzyme and Km concentrations of substrates (counterscreen for miR-21 project). Potency, µM (series often up to 57.5 µM), for the others: at the top dose activity change, negative = inhibition, hits mostly inhibitors. 360,000 tested, 6.9% active. Luciferin 4-monooxygenase (Photinus pyralis), P08659. AID 588342, 2011. purified FLuc, Km substrates, luminescence inhibition;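 also: plate controls were vehicle for no effect and reference inhibitor for full effect; nearly all actives have a fitted effect of over 55% in size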
Target sequence (P08659 whole entry, looked up): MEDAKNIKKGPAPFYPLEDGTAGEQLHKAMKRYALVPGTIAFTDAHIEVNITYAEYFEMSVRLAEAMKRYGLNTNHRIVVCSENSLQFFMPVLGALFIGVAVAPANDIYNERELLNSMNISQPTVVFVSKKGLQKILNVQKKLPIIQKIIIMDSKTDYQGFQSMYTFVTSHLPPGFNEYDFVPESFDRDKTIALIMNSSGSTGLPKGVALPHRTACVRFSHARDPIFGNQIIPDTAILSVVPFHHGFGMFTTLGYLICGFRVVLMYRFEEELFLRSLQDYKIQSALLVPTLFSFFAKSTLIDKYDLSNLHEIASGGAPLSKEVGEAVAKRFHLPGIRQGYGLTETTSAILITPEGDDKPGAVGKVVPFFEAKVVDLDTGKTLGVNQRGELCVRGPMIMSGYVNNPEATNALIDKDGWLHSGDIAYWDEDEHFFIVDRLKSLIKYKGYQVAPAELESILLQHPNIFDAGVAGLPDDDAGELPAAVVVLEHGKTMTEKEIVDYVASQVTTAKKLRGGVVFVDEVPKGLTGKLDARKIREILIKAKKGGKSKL
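Purified P. pyralis luciferase (10nM final) with 10uM D-luciferin and 10uM ATP (Km levels) in 50mM Tris acetate pH 7.5, 10mM Mg acetate, 0.01% Tween-20, 0.05% BSA; qHTS 6-point titration, ~60 µM downward; luminescence read.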
Rab9 prom act – qHTS Assay for Rab9 Promoter Activators; Potency, µM (top dose mostly 9.22 µM), for inactives: at the top dose activation, negative = inhibition, actives largely listed as activators; AID 485297, 2010; 320,000 tested, 2.8% active; Huh7 Rab9 promoter-luciferase reporter, luminescence, 24 h; also: % of control where 0% means no effect; nearly all actives have a fitted effect of over 60% in size
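Quantitative HTS format; Huh7 Rab9-luciferase reporter cells (1500/well) receive compound 2 h post-plating, incubate 24 h at 37 °C, then get luciferase reagent for 10 min before luminescence reading.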
ELG1 genotox – qHTS screen for small molecules that induce genotoxicity in human embryonic kidney (HEK293T) cells expressing luciferase-tagged ELG1. AID 504466, 2011. Potency, µM (doses to about 46 µM), without a hit: at the top dose activity change, positive = activation, actives largely listed as activators. HEK293T ELG1-luciferase reporter, luminescence, 16 h. 330,000 tested, 1.3% active; also: % of control where 0% means no effect; nearly all actives have a fitted effect of over 60% in size
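HEK293T cells expressing luciferase-tagged ELG1 were treated with compound or DMSO for 16 hr at 37°C. Luciferase activity was then read after 30 min with ONE-Glo at room temperature; rising signal flags genetic stress.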
ELG1 DNA repair – qHTS screen for small molecules that inhibit ELG1-dependent DNA repair in human embryonic kidney (HEK293T) cells expressing luciferase-tagged ELG1; 330,000 tested, 2.3% active; Potency, µM (doses to about 46.1 µM), for the others: at the top dose activity change, negative = inhibition, most hits filed as inhibitors; HEK293T ELG1-luciferase reporter, luminescence, 16 h; DNA damage induced by 5-fluorouridine; also: % is scaled to controls: 0 for no effect and ±100 for the full control effect; nearly all actives have a fitted effect of over 55% in size
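In this reporter screen, reduction of luminescence relative to DMSO vehicle indicated activity. Compounds and 5-fluorouridine were added together to 2,000 cells per well, incubated for 16 hr at 37 °C, then developed with ONE-Glo.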
SMN2 splice enh – qHTS Assay for Enhancers of SMN2 Splice Variant Expression; HEK293 SMN2-luciferase splicing reporter, luminescence, 30-36 h; Potency, µM (doses to about 46.1 µM), for the others: at the highest dose activity change, positive = activation, actives largely listed as activators; 210,000 tested, 2.8% active; AID 1458, 2008; also: % of control where 0% means no effect; nearly all actives have a fitted effect of over 55% in size
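HEK293 cells carry an SMN2 […]–luciferase reporter in which exon 7 inclusion puts luciferase in frame. Cells were plated 10-12 h before compound addition, then incubated 30-36 h at 37C. ONE-Glo luminescence was read; sodium butyrate at 4.5 mM final served as control.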
The depositor's hits bear a star; u = inconclusive; x = no result given. Calls follow the shape of the dose curve; as a rule, active = well fitted curve in the direction sought with a large enough effect; inconclusive = small, poorly fitted or top-dose-only effect, or another doubt; inactive = no such curve, though single readings can be large; an effect the other way counts as inactive or inconclusive. Potency is read from the fitted curve at half-maximal effect.

SMILES	NPC1 prom act	FLuc modulator	Rab9 prom act	ELG1 genotox	ELG1 DNA repair	SMN2 splice enh
COC(=O)c1cc(CSc2nc3ccccc3[nH]2)oc1C	u	7.57µM*	u	9.2µM*	u	-44.9%
CCOc1ccccc1NC1(c2ccccc2)C(=O)c2ccccc2C1=O	x	-9.4%	x	x	x	x
Cc1cc(C)c(OCC(=O)NCC(C)(C)N2CCOCC2)c(C)c1	-0.4%	0.5%	-5.9%	0.0%	18.6%	x
Cc1cc(C)n(CC(=O)N/N=C/c2ccc([N+](=O)[O-])s2)n1	0.1%	3.6%	-0.9%	-15.8%	14.6µM*	-90.5%
O=C(O)c1ccc(CSc2nc3ccccc3[nH]2)cc1	1.7%	16.9µM*	-0.5%	7.9%	16.6%	x
O=C(COC(=O)c1cc([N+](=O)[O-])ccc1N1CCOCC1)Nc1cc(F)ccc1F	-9.7%	1.3%	0.6%	1.9%	23.1µM*	x
Cc1cc(C)cc(N(CCC#N)C(=O)CSc2ncnc3sccc23)c1	0.7%	-2.0%	-10.8%	1.6%	u	x
Cc1ccc(Sc2ncccc2C(=O)NCc2cc([N+](=O)[O-])ccc2O)cc1C	-0.5%	-1.4%	2.2%	-12.6%	-11.4%	x
Cc1ccn2c(=O)c(C(=O)NC(C)c3ccccc3)c(O)nc2c1 (stereo not drawn)	x	3.0%	x	x	x	2.5%
O=C(Cc1ccccc1)c1ccc(Cl)cc1	-1.8%	u	-0.2%	4.3%	2.7%	x
CCOc1cc(/C=N/N=C/c2ccc(O)c(OCC)c2)ccc1O	1.6%	2.6%	0.7%	-2.8%	-9.0%	x
CC(C)c1ccccc1-n1c(SCC(=O)N2CCc3ccccc3C2)nc2ccccc2c1=O	-5.3%	2.8%	-0.8%	-16.3%	25.9µM*	-93.3%
Cc1cc2c(cc1C)NC1=C(N2)OC(c2cccc(O)c2)C1=O (stereo not drawn)	-0.6%	u	-3.3%	6.1%	-15.8%	x
Cc1cc(C(=O)Nc2ccc3c(c2)OCCO3)ccc1[N+](=O)[O-]	0.708µM*	0.757µM*	u	0.517µM*	u	x
CCOc1cccc(-c2nc3ccccc3c(=O)o2)c1	x	5.36µM*	x	x	x	u
CC(=O)Nc1ccc(-c2cn3cc(C)ccc3n2)cc1	3.16µM*	1.9µM*	1µM*	u	u	4.47µM*
COc1ccc(CCCc2nnc(SCC(=O)Nc3ccc(C)cc3)o2)cc1	x	-9.8%	x	x	x	-4.2%
Nc1ccc2nc(C(F)(F)F)[nH]c2c1	-2.0%	-2.1%	0.8%	1.2%	5.1%	-2.1%
Cc1ccc(Cl)cc1Nc1nc(-c2sc(NC(=O)c3cccc(Cl)c3)nc2C)cs1	-3.9%	-18.6%	3.3%	0.0%	13.8%	-1.6%
COc1cc(C2C=C(C34CC5CC(CC(C5)C3)C4)NC(=S)N2)cc(OC)c1OC (stereo not drawn)	-3.7%	1.6%	3.3%	-10.9%	23.1µM*	-23.3%
O=C1c2ccccc2[C@@H]2C[C@H](NC34CC5CC(CC(C5)C3)C4)[C@@H](O)CCN12	x	x	x	1.3%	2.4%	x
COCCCNC(=O)C[C@H]1C[C@H](C(=O)N2CCCCC2)[C@@]2(C)c3[nH]c4cc(-c5ccco5)ccc4c3CCN2C1=O	x	x	x	-4.1%	-25.8%	x
COc1ccc(N(C)S(=O)(=O)c2cccc(C(=O)Nc3ccc4c(c3)OCCO4)c2)cc1	0.5%	-9.0%	-8.4%	-12.6%	u	9.3%
Oc1ccc(Cl)cc1C1=NNC(c2cccs2)C1 (stereo not drawn)	-5.0%	u	7.5%	-15.6%	u	x
O=c1c2cnn(-c3ccc(Cl)cc3)c2ncn1Cc1cccc(C(F)(F)F)c1	x	-4.0%	x	x	x	0.7%
SMILES	NPC1 prom act	FLuc modulator	Rab9 prom act	ELG1 genotox	ELG1 DNA repair	SMN2 splice enh
Cc1ccc(-n2c3nc(=O)n(C)c(=O)c-3cc3c(Cl)cccc32)c(C)c1	x	0.1%	x	x	x	-5.2%
Cc1nc2c(sc3nc(N4CCOCC4)c4c(c32)CC(C)(C)OC4)c(-c2ccccc2)c1C(=O)O	-1.6%	-0.6%	-0.1%	-6.2%	3.66µM*	x
Cc1ccc(NC(=O)c2cc(-c3ccco3)on2)cc1C	14.1%	2.69µM*	7.1%	u	u	-8.8%
Cc1ccc2c(Cl)c(C(=O)NC3CC3)sc2c1	2µM*	4.78µM*	3.98µM*	u	u	x
CC(C)=C1SC(N2CCN(Cc3ccccc3)CC2)=NC1=O	15.2%	-19.8%	28.2%	0.5%	3.4%	11.5%
COc1ccccc1CC(=O)Nc1ccc2c(c1)CCC2	-4.0%	u	1.4%	4.4%	u	-8.9%
CCn1cc(Cl)c(C(=O)Nc2cccc(CN3CCOCC3)c2)n1	24.5%	-1.2%	19.2%	-0.3%	13.3%	x
O=C1/C(=C\Nc2ccc(Cl)cc2)CCN1c1ncccn1	2µM*	4.78µM*	0.891µM*	u	u	20µM*
CCCCC(=O)N/C(N)=N/c1nc2ccccc2o1	1.26µM*	3.01µM*	1.78µM*	u	u	x
CN(CC(=O)Nc1ccccc1Cl)C(=O)CSc1nncs1	-1.1%	6.3%	-4.6%	2.4%	28.1%	x
Cc1cc(NC(=O)c2ccc3c(c2)OCCO3)ccc1NC(=O)c1ccco1	u	0.757µM*	u	9.5%	u	11.2µM*
C=CCn1c(SCC(=O)Nc2sc(C)c(C)c2C(=O)OCC)nnc1-c1sc(N)nc1C	-2.3%	-2.0%	-4.6%	-9.8%	5.8µM*	x
Cc1cc2ncc(-c3ccc(Cl)cc3)cn2n1	3.55µM*	2.69µM*	1.41µM*	u	u	11.2µM*
O=S(=O)(c1ccccc1OC(F)(F)F)N1CCN(c2ccnc3cc(Cl)ccc23)CC1	-4.3%	5.7%	-1.2%	-25.6%	20.6µM*	x
CC(=O)N(C)c1ccc(OCC(O)Cn2c3ccc(Cl)cc3c3cc(Cl)ccc32)cc1 (stereo not drawn)	-3.5%	1.8%	-8.2%	-23.5%	18.4µM*	-128.4%
CCC(=O)NCCc1nc2cc(NC(=O)COc3ccccc3)ccc2n1C	u	u	u	18.7%	u	x
Cc1ccc2c(CC(=O)Nc3ccc(S(=O)(=O)N4CCC(C)CC4)cc3)coc2c1	x	1.4%	x	x	x	-16.6%
Cc1ccc(S(=O)(=O)NC(=O)Nc2cccc(S(=O)(=O)N(C)C)c2)cc1	x	x	x	0.3%	9.2%	x
CCN(CC)C(=O)Cn1c(=O)n(Cc2ccc(C(=O)NCCCOC)cc2)c(=O)c2ccccc21	x	-5.1%	x	x	x	5.7%
COc1cc(C2NC(=S)NC(C)=C2C(=O)Nc2ccc(C)cc2)ccc1O (stereo not drawn)	u	u	2.24µM*	17.3%	u	x
Cc1c(NC(=O)COC(=O)c2cc(-c3ccc(-c4ccccc4)cc3)nc3ccccc23)c(=O)n(-c2ccccc2)n1C	0.631µM*	0.849µM*	2.51µM*	u	u	0.631µM*
CC(C)c1ccc(NC(=O)Cc2ccc(NC3=NC4CS(=O)(=O)CC4S3)cc2)cc1 (stereo not drawn)	1.9%	21.3µM*	18.9%	13.2%	u	x
